Composite z-score and z-score data for eleven compounds are collected here from PubChem BioAssay.

Assay [1] has as its system Plasmodium falciparum Sir2 (PF13_0152, Sir2A). Put plainly: Plasmodium falciparum Sir2A binding compounds – biochemical, small-molecule microarray, 635 nm fluorescence, primary screen (AID 1098).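 Further: score merges spot fluorescence intensity with its signal-to-noise ratio.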 Conditions: fluorescence 635 nm, higher = more signal.
Assay [2] is described as follows: probe aDKK1 binding to arrayed compounds – biochemical, biotinylated probe, 635/667 nm fluorescence, primary screen (AID 1099).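 Further: score merges 667nm spot fluorescence with signal to noise across triplicate slides; reference of the scale not given here.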 Conditions: small-molecule microarray, higher = more signal.
Assay [3] can be described thus: probe aCHRDL2 binding to arrayed compounds – biochemical, biotinylated probe, 635/667 nm fluorescence, primary screen (AID 1100). Conditions: small-molecule microarray, higher = more signal.
A short description of assay [4]: change in splice reporter luminescence, either direction, cell-based, HEK293, spliceosome inhibition project, primary screen (AID 1101).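 Further: HEK293 cells carrying a splicing-competent luciferase reporter gene; test concentration not given here.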 Conditions: HEK293 splicing luciferase reporter, 24 h, higher = more signal, called active from +8 up or from −8 down. A general note: Reporter assays use an easily measured gene product as a stand-in for the process of interest.
In assay [5] the target is Fibroblast growth factor 10 (Homo sapiens) (UniProt O15520). The assay can be described thus: compounds binding fibroblast growth factor 10 – biochemical, small-molecule microarray, 635 nm fluorescence, primary screen (AID 1102). Conditions: FGF10 binding, fluorescence 635 nm, higher = more signal.
The test system of assay [6] is glycogen synthase kinase-3 (GSK3A per assay name; protocol says GSK3B). Put plainly: compounds binding glycogen synthase kinase-3 – biochemical, small-molecule microarray, 635 nm fluorescence, GSK3A, primary screen (AID 1103). Further: the record names both GSK3A and GSK3B. Conditions: fluorescence 635 nm, higher = more signal.
Assay [7] concerns the target Epidermal growth factor receptor (Homo sapiens) (UniProt P00533). The assay can be described thus: compounds binding epidermal growth factor receptor – biochemical, small-molecule microarray, 635 nm fluorescence, primary screen (AID 1104).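 Further: score merges 667 nm emission intensity with spot signal to noise over triplicate slides.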 Conditions: EGFR binding, higher = more signal.
The target in assay [8] is Follistatin-related protein 3 (Homo sapiens) (UniProt O95633). The assay can be described thus: compounds binding follistatin-related protein 3 – biochemical, small-molecule microarray, 635 nm fluorescence, primary screen (AID 1105).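 Further: score merges emission near 667 nm and signal to noise per printed spot across three slides.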 Conditions: FSTL3 binding, higher = more signal.
Assay [9] concerns the target Dickkopf-related protein 1 (Homo sapiens) (UniProt O94907). Put plainly: small molecules binding DKK1 protein – biochemical, small-molecule microarray, 635 nm fluorescence scan, primary screen (AID 1106).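 Further: score merges emission near 667 nm with signal to noise over three replicate slides.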 Conditions: higher = more signal.
Assay [10] relates to Inhibin beta A chain (activin A). Put plainly: small molecules binding activin A – biochemical, small-molecule microarray, 635 nm fluorescence scan, primary screen (AID 1107).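 Further: mouse activin A protein probed at 4.33 µg/mL on printed slides; score merges bound-protein fluorescence near 667 nm with spot signal-to-noise.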 Conditions: INHBA, higher = more signal.

Activity calls are given as the source filed them.

Chain of Epidermal growth factor receptor (Homo sapiens) (P00533 whole entry, looked up): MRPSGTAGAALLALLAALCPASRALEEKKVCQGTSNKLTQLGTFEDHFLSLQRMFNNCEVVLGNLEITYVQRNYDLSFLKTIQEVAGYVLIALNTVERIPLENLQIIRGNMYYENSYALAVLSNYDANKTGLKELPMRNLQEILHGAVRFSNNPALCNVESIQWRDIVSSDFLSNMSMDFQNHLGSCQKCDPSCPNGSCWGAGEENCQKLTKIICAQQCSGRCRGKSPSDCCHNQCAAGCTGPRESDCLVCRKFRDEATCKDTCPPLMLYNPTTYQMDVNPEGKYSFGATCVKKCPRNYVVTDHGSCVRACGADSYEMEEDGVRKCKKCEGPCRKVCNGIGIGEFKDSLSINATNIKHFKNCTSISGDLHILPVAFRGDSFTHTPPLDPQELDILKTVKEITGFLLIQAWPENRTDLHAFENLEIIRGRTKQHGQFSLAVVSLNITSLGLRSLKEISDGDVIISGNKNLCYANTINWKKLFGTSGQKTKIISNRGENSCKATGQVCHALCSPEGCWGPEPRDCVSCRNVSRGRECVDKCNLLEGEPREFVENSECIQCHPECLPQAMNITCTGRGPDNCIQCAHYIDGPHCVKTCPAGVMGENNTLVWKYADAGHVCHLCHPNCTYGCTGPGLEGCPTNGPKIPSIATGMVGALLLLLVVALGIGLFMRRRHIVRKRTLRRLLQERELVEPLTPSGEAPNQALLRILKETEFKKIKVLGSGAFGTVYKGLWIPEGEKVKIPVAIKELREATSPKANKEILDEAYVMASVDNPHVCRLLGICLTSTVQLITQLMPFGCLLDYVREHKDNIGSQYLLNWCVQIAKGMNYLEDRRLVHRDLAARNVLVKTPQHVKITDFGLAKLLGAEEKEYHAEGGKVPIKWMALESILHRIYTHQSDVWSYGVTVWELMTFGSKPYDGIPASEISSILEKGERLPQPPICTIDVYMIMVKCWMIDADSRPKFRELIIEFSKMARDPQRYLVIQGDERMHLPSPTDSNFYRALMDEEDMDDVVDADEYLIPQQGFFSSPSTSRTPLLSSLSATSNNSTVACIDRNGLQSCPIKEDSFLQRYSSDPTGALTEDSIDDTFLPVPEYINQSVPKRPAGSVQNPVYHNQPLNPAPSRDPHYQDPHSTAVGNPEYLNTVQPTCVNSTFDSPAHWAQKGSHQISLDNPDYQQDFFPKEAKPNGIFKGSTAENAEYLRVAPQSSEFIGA
Chain of Follistatin-related protein 3 (Homo sapiens) (O95633 whole entry, looked up): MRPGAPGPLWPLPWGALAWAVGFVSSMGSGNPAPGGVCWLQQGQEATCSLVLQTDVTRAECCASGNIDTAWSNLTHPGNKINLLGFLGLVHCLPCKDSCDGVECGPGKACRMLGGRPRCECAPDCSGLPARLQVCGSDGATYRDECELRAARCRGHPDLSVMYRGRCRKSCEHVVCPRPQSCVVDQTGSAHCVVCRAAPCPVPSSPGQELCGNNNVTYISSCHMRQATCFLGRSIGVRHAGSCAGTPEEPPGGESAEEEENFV
Chain of Fibroblast growth factor 10 (Homo sapiens) (O15520 whole entry, looked up): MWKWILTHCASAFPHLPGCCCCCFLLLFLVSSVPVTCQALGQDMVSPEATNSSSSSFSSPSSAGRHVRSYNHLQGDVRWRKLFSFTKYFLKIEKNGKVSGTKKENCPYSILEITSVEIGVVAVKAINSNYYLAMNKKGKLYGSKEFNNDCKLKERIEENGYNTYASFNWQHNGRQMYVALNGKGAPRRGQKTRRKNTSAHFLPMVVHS
Chain of Dickkopf-related protein 1 (Homo sapiens) (O94907 whole entry, looked up): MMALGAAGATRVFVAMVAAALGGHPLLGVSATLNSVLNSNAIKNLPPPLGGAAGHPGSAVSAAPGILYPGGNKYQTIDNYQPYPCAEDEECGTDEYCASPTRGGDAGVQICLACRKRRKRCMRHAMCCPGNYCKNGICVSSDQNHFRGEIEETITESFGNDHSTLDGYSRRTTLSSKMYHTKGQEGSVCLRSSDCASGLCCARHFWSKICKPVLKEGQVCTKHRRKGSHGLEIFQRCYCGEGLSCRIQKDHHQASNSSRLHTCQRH

For `CC(C)C[C@@H]1NC(=O)[C@@H]2C[C@H](C(=O)NCCCC[N+](C)(C)C)[C@H](c3cccc(OCCO)c3)N2C1=O`, the composite z-score was 1.66 in [1]; -0.184 in assay [2]; -0.103 in [3]; 0.59 in assay [5]; 0.914 in [6]; 0.357 in [7]. Further, the composite z-score came out at 1.31 in [8], 1.95 in [9] and 0.88 in assay [10]. The z-score in assay [4] was -0.44 (inactive).
Take `O=C1C2C=CC(C(O)c3cccc4ccccc34)N(Nc3ccccc3)C2C(=O)N1c1ccccc1` (stereo not given): the composite z-score in assay [1] amounted to 1.54; in [2], 1.33; in assay [3], 0.945; in assay [5], 1.09; in assay [6], 1.28; in assay [7], 0.346. Also, the composite z-score in assay [8] was 1.43; in assay [9], 0.0156; in [10] it was 1.15. For the same compound, the z-score in assay [4] is -0.272 (inactive).
As to `C=CC[C@]1(C(=O)N(C)C)N=C(c2ccc(OCCCO)cc2)O[C@H]1c1ccccc1`, the composite z-score was 1.05 in [1]; 0.135 in assay [2]; 0.953 in [3]; 1.21 in assay [5]; 0.254 in assay [6]; -0.489 in [7]. In addition, the composite z-score in assay [8] was 0.479; in [9] it was -0.228; in assay [10] it was 0.832. The z-score in assay [4] was -1.04 (inactive).
As for `COc1ccccc1CN1C(=O)c2ccccc2[C@](Cc2ccccc2I)(C(=O)NCCN2CCOCC2)[C@@H]1c1ccc(CO)cc1`, the composite z-score is 1.62 in assay [1]; -0.0631 in [2]; 0.227 in [3]; 1.02 in [5]; 1.31 in assay [6]; 1.05 in assay [7]. For the same compound, the composite z-score came to 1.46 in [8], 0.635 in [9] and 0.437 in [10]. In addition, the z-score in assay [4] is 0.233 (inactive).
Consider `COCCOC(=O)N1C(=O)[C@@]2(c3cc(C#CCC(C(=O)OC)C(=O)OC)ccc31)[C@H](C(=O)N1CCCCCCC1)[C@H]1C(=O)O[C@H](c3ccccc3)[C@H](c3ccccc3)N1[C@@H]2c1ccc(O)cc1`, for which the composite z-score is 1.36 in assay [1]; 1.7 in [2]; 1.41 in assay [3]; 1.2 in [5]; 1.3 in assay [6]; 0.783 in assay [7]. Moreover, the composite z-score amounted to 1.45 in assay [8], 1.07 in [9] and 1.63 in assay [10]. Further, the z-score in [4] was 0.0931 (inactive).
For the compound `C#CCNS(=O)(=O)N(C)C`, the composite z-score was 0.365 in assay [1]; -0.0521 in assay [2]; -0.55 in [3]; 0.296 in assay [5]; 0.642 in assay [6]; 0.469 in assay [7]. Besides, the composite z-score in [8] is 0.31; in [9], 0.216; in assay [10] it was -0.128. In addition, the z-score in assay [4] was 0.0242 (inactive).
Take `COC(=O)[C@@]1(Cc2ccccc2)[C@H]2c3cc(C(=O)N4CCCC4)n(Cc4ccc(OC(F)(F)F)cc4)c3C[C@H]2CN1C(=O)c1ccccc1`: the composite z-score in assay [1] is 0.716; in assay [2] it was 1.34; in assay [3], 1.4; in [5] it was 0.872; in assay [6], 0.728; in [7] it was -0.357. Besides, the composite z-score is 0.685 in assay [8], -0.909 in assay [9] and 1.08 in assay [10]. Besides, the z-score in assay [4] was -0.286 (inactive).
In the case of `COC(=O)[C@@]1(Cc2ccc(OC)cc2)[C@H]2c3cc(C(=O)N4CCCC4)n(CCc4ccc(O)c(OC)c4)c3C[C@H]2CN1C(=O)c1ccccc1`, the composite z-score is -0.0995 in assay [1]; 0.527 in [2]; 1.09 in assay [3]; -0.317 in [5]; -0.175 in assay [6]; -0.481 in [7]. The composite z-score in [8] was -0.892; in [9], -1.13; in [10], 1.04. The z-score in assay [4] is -0.928 (inactive).
Regarding `Cc1ccc(C(C)CC(O)C2C=CC3C(=O)N(Cc4ccccc4)C(=O)C3N2n2cnnc2)o1` (stereo not given), the composite z-score in assay [1] worked out at 0.755; in assay [2], 1.85; in assay [3] it was 1.03; in assay [5] it was 0.841; in assay [6] it was 0.866; in assay [7], 0.0138. Besides, the results for the composite z-score in [8], in [9] and in [10] were 0.668, -0.484 and 1.09, respectively. In addition, in assay [4], the z-score was -0.665 (inactive).
Consider `COc1ccc([Si](C)(C)[C@@H]2[C@@H](CCO)O[C@]3(C(=O)N(Cc4ccc(N5C(=O)c6ccccc6Oc6ccccc65)cc4)c4ccccc43)[C@H]2C)cc1`, for which the composite z-score is -0.364 in [1]; -0.0754 in [2]; 0.543 in assay [3]; -0.791 in assay [5]; -1.07 in assay [6]; -1.57 in assay [7]. The composite z-score in assay [8] was -0.644; in assay [9], -0.815; in assay [10], -0.557. In addition, the z-score in [4] is -0.853 (inactive).
As to `CCCC=C(CCC)[C@@H](NS(=O)(=O)CC)c1ccccc1`, the composite z-score amounted to 0.903 in [1]; 0.303 in assay [2]; 0.726 in assay [3]; 0.601 in assay [5]; 1.12 in assay [6]; 0.167 in [7]. Moreover, the composite z-score in assay [8] was 0.388; in assay [9] it was -0.328; in assay [10], 0.147. Besides, the z-score in assay [4] was -3.42 (inactive).
